Assay results as given in PubChem BioAssay.
Active and inactive are the calls of the source.

Columns and labels:
[1] = A549 cell viability effects, profiling panel, calcein-AM fluorescence, 48 h, basal (AID 1162); details: higher = more signal
[2] = adipocyte viability effects, profiling panel, cell-based, 3T3-L1 adipocytes, calcein-AM fluorescence, 48 h, basal (AID 1163); details: 3T3-L1 adipocytes viability, higher = more signal
[3] = HepG2 cell viability effects, profiling panel, calcein-AM fluorescence, 48 h, basal (AID 1164); details: higher = more signal
[4] = MM1S cell viability effects, profiling panel, calcein-AM fluorescence, 48 h, basal (AID 1165); details: higher = more signal;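 note: viability of MM1S multiple myeloma cells under basal unstimulated conditions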
[5] = basal RPMI8226 viability, no added stimulus, profiling panel, cell-based, calcein-AM fluorescence, 48 h, PK04 Diversity Set (AID 1166); details: RPMI8226 myeloma viability, higher = more signal;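 note: cells grown under basal conditions without added stimulus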
[6] = basal HepG2 mitochondrial membrane potential changes, profiling panel, cell-based, JC-1 fluorescence, 24 h, 100 nL compound (AID 1167); details: higher = more signal
[7] = basal 3T3-L1 adipocyte mitochondrial potential changes, profiling panel, cell-based, JC-1 fluorescence, 3T3-L1 adipocytes, 24 h, 100 nL compound (AID 1168); details: JC-1 mitochondrial fluorescence, higher = more signal, called active from +8 up or from −8 down
[8] = basal RPMI8226 mitochondrial membrane potential changes, profiling panel, cell-based, JC-1 fluorescence, 24 h, 100 nL compound (AID 1169); details: RPMI8226 myeloma, JC-1 mitochondrial potential fluorescence, higher = more signal
[9] = basal MM1S mitochondrial membrane potential changes, profiling panel, cell-based, JC-1 fluorescence, 24 h, 100 nL compound (AID 1170); details: higher = more signal
[10] = A549 lung cancer cell viability effects, profiling panel, resazurin fluorescence, 24 h, PK04 Diversity Set (AID 1171); details: higher = more signal, called active from +8 up or from −8 down
Note: test concentration not given here.

| SMILES | z-score [1] | z-score [2] | z-score [3] | z-score [4] | z-score [5] | z-score [6] | z-score [7] | z-score [8] | z-score [9] | z-score [10] |
| --- | --- | --- | --- | --- | --- | --- | --- | --- | --- | --- |
| CN(C)CCCNC(=O)[C@@H]1c2ccccc2C(=O)N(Cc2ccccc2C(F)(F)F)[C@H]1c1ccc(CO)cc1 | 1.42 | 0.747 | 1.13 | 0.353 | 1.09 | 2.98 | -0.343 (inactive) | 0.188 | -0.317 | 1.45 (inactive) |
| CC1=C([C@H](O)CCc2ccccc2)[C@H](CO)n2c(=O)n(-c3ccccc3)c(=O)n2C1 | 0.229 | 0.273 | 0.862 | 0.5 | 0.874 | -0.303 | 0.603 (inactive) | -0.237 | -1.16 | -0.331 (inactive) |
| CCCCCCc1nc(-c2ccc(-c3ccc(Cl)c(Cl)c3)o2)cc2c1[Si](C(C)C)(C(C)C)OC2 | -0.567 | 1.84 | -0.0442 | -3 | -4.4 | -1.24 | 0.771 (inactive) | -0.934 | -1.23 | 1.19 (inactive) |
| CN1C(=O)C2C=CC(C(O)c3ccc(-c4ccccc4)s3)N(NC(=O)OC(C)(C)C)C2C1=O (stereo not given) | -0.823 | -1.6 | -0.68 | 0.244 | -0.906 | -1.73 | -0.339 (inactive) | -0.0635 | 0.856 | 0.117 (inactive) |
| CCOC(=O)C1=CCC(c2cc3ccccc3[nH]2)N(CCN2CC(C(=O)OCC)=CCC2c2cc3ccccc3[nH]2)C1 (stereo not given) | -0.638 | 0.552 | 0.105 | 0.183 | -0.54 | -0.4 | -0.73 (inactive) | -0.111 | -1.83 | 0.161 (inactive) |
| O=C1C[C@@](C(=O)NCc2ccccc2)(c2ccc([N+](=O)[O-])cc2)[C@@H](c2ccc(CO)cc2)N1C1CCCCC1 | 0.691 | 1.34 | 2.22 | 0.406 | 0.956 | 2.33 | 1.58 (inactive) | -0.343 | 0.242 | -0.685 (inactive) |
| COCCCNC(=O)[C@@]1(CCS(=O)(=O)c2ccccc2)COC(c2ccc(OCCCO)cc2)=N1 | -0.222 | 1.11 | -0.771 | -0.181 | -0.49 | -0.903 | -0.736 (inactive) | -0.249 | -0.0725 | -0.468 (inactive) |
| Cc1ccc(S[C@]2(C(=O)NCc3ccccc3)CC(=O)N(Cc3ccccc3C(F)(F)F)[C@@H]2c2ccc(CO)cc2)cc1 | 0.653 | 0.269 | 1.73 | 0.0811 | 1.36 | 0.779 | 0.311 (inactive) | -0.0337 | -0.216 | -1.35 (inactive) |
| CCOC(=O)C[C@H]1[C@H](OC(=O)c2ccccc2-c2ccccc2)[C@@H](NC(=O)C2CCCCC2)c2cc(OCCCO)ccc2N1C(=O)c1ccc2ccccc2n1 | 0.448 | -0.87 | 0.581 | -0.742 | -1.3 | -0.28 | 1.19 (inactive) | -0.21 | -0.621 | -0.417 (inactive) |
| C=CCN1Cc2ccccc2[C@H]2OC(c3ccc(OCCCO)cc3)=N[C@@]2(CCS(=O)(=O)c2ccccc2)C1=O | 0.0622 | 0.413 | -0.37 | -1.56 | -0.209 | -0.971 | -0.509 (inactive) | -0.798 | -0.0644 | 0.0687 (inactive) |
| C[N+](C)(C)CCCC[C@@H]1NC(=O)[C@H]2C[C@@H](C(=O)NCCCCCNC(=O)CS)[C@@H](c3cccc(OCCO)c3)N2C1=O | 0.316 | 0.571 | -0.953 | -0.631 | 0.37 | 1.09 | 0.127 (inactive) | 0.812 | 0.415 | -0.219 (inactive) |
| COC(=O)C(CC#Cc1ccc2c(c1)[C@]1(C(=O)N2)[C@H](C(=O)N2CCc3cc(OC)c(OC)cc3C2)[C@H]2C(=O)O[C@H](c3ccccc3)[C@H](c3ccccc3)N2[C@@H]1c1ccccc1OCCO)C(=O)OC | -0.179 | -0.665 | 0.43 | -0.151 | 0.546 | -0.0236 | 0.968 (inactive) | -0.839 | -1.42 | -0.694 (inactive) |
| CC(C)(C)OC(=O)CC[C@]1(C(=O)NCC(O)CO)N=C(c2ccc(OCCCO)cc2)O[C@H]1c1ccccc1N=[N+]=[N-] (stereo not given in full) | 0.0239 | 0.809 | 0.324 | -0.312 | -0.198 | 0.0858 | 2.2 (inactive) | -0.832 | -0.591 | 0.35 (inactive) |
| COc1ccc([Si](C)(C)[C@H]2[C@H](CC(=O)N3Cc4ccccc4C[C@H]3CO)O[C@@]3(C(=O)N(C)c4ccccc43)[C@@H]2C)cc1 | -0.962 | 1.43 | -1.42 | -2.67 | -4.05 | -0.592 | -0.0846 (inactive) | -1.1 | -0.748 | -0.299 (inactive) |
| COc1ccc([Si](C)(C)[C@H]2[C@H](CCO)O[C@@]3(C(=O)N(Cc4ccc(NC(=O)[C@H](C)O)cc4)c4ccccc43)[C@@H]2C)cc1 | -3.33 | 1.36 | -4.58 | -2.64 | -4.47 | -2.19 | 0.843 (inactive) | -1.11 | -2.31 | -5.03 (inactive) |
| C=CCC(OC(C)=O)[C@@H]1[C@@H](N(Cc2cccc3ccccc23)C(=O)Cc2ccc(OC)cc2)c2cc(OCCCO)ccc2N1C(=O)Cc1ccc2ccccc2c1 (stereo not given in full) | -0.105 | 0.759 | -0.472 | 0.0986 | -1.36 | 3 | -0.199 (inactive) | -0.226 | 0.0724 | 0.719 (inactive) |
